# Test results reported in the supplement of paper PMC12282887.
# ± gives the standard deviation of the averaged measurements.
# Experiments:
# Test in all cases: promoter activity interaction Z-score (Lux/OD deviation from empty-vector control); higher = stronger promoter induction by the compound
# [1] = test system: E. coli BW25113 acrABp lux reporter
# Procedure, shortened: (§1)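 At 37°C, E. coli BW25113 reporter cultures in 40 µl LB Lennox in 384-well plates were read for OD600 and luminescence every 30 min for 12 h. Windows were 0–8 h for wild type and 1–9 h for deletion strains, and wells under 10% of the median growth value were removed. The score is the Z-transformed residual of growth-normalised luminescence against a control fit.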
# [2] = test system: E. coli BW25113 micFp lux reporter
# Procedure, shortened: as §1
# [3] = test system: E. coli BW25113 ompFp lux reporter
# Procedure, shortened: as §1
# [4] = test system: E. coli BW25113 robp lux reporter
# Procedure, shortened: as §1
# [5] = test system: E. coli BW25113 soxSp lux reporter
# Procedure, shortened: as §1
# [6] = test system: E. coli BW25113 tolCp lux reporter
# Procedure, shortened: as §1
# [7] = 17 µg/ml, genetic background: wild type
# [8] = 17 µg/ml, genetic background: ΔmarA
# [9] = 17 µg/ml, genetic background: Δrob
# [10] = 17 µg/ml, genetic background: ΔsoxS
# [11] = 34 µg/ml, genetic background: wild type
# [12] = 34 µg/ml, genetic background: ΔmarA
# [13] = 34 µg/ml, genetic background: Δrob
# [14] = 34 µg/ml, genetic background: ΔsoxS
# [15] = 68.1 µg/ml, genetic background: wild type
# [16] = 68.1 µg/ml, genetic background: ΔmarA
# [17] = 68.1 µg/ml, genetic background: Δrob
# [18] = 68.1 µg/ml, genetic background: ΔsoxS
# [19] = 136.2 µg/ml, genetic background: wild type
# [20] = 136.2 µg/ml, genetic background: ΔmarA
# [21] = 136.2 µg/ml, genetic background: Δrob
# [22] = 136.2 µg/ml, genetic background: ΔsoxS
smiles,measurement,setting,value
C[C@]12CC[C@@H]3c4ccc(O)cc4CC[C@H]3[C@@H]1CC[C@@H]2O [Estradiol],promoter activity interaction Z-score,[1]; [7],0.298 ± 0.0088
same,promoter activity interaction Z-score,[1]; [8],-0.217 ± 0.5
same,promoter activity interaction Z-score,[1]; [9],-0.138 ± 0.15
same,promoter activity interaction Z-score,[1]; [10],-0.335 ± 0.57
same,promoter activity interaction Z-score,[1]; [11],0.101 ± 0.01
same,promoter activity interaction Z-score,[1]; [12],0.101 ± 1.4
same,promoter activity interaction Z-score,[1]; [13],-0.0321 ± 0.063
same,promoter activity interaction Z-score,[1]; [14],-0.0568 ± 0.0019
same,promoter activity interaction Z-score,[1]; [15],-0.0194 ± 0.39
same,promoter activity interaction Z-score,[1]; [16],1.6 ± 0.16
same,promoter activity interaction Z-score,[1]; [17],-0.247 ± 0.35
same,promoter activity interaction Z-score,[1]; [18],-0.0269 ± 0.066
same,promoter activity interaction Z-score,[1]; [19],0.225 ± 0.041
same,promoter activity interaction Z-score,[1]; [20],-0.22 ± 0.31
same,promoter activity interaction Z-score,[1]; [21],-0.28 ± 0.4
same,promoter activity interaction Z-score,[1]; [22],0.453 ± 0.73
same,promoter activity interaction Z-score,[2]; [7],0.105 ± 0.31
same,promoter activity interaction Z-score,[2]; [8],-0.0854 ± 0.0072
same,promoter activity interaction Z-score,[2]; [9],-0.132 ± 0.0023
same,promoter activity interaction Z-score,[2]; [10],-0.254 ± 0.061
same,promoter activity interaction Z-score,[2]; [11],-0.221 ± 0.34
same,promoter activity interaction Z-score,[2]; [12],-0.0642 ± 0.01
same,promoter activity interaction Z-score,[2]; [13],-0.194 ± 0.16
same,promoter activity interaction Z-score,[2]; [14],0.292 ± 0.13
same,promoter activity interaction Z-score,[2]; [15],0.178 ± 0.23
same,promoter activity interaction Z-score,[2]; [16],0.0617 ± 0.15
same,promoter activity interaction Z-score,[2]; [17],-0.166 ± 0.3
same,promoter activity interaction Z-score,[2]; [18],0.179 ± 0.19
same,promoter activity interaction Z-score,[2]; [19],0.028 ± 0.51
same,promoter activity interaction Z-score,[2]; [20],0.118 ± 0.11
same,promoter activity interaction Z-score,[2]; [21],-0.079 ± 0.16
same,promoter activity interaction Z-score,[2]; [22],0.578 ± 0.0079
same,promoter activity interaction Z-score,[3]; [7],0.501 ± 0.11
same,promoter activity interaction Z-score,[3]; [8],-0.126 ± 0.37
same,promoter activity interaction Z-score,[3]; [9],-0.146 ± 0.11
same,promoter activity interaction Z-score,[3]; [10],0.0169 ± 0.25
same,promoter activity interaction Z-score,[3]; [11],-0.603 ± 0.43
same,promoter activity interaction Z-score,[3]; [12],-0.0141 ± 0.44
same,promoter activity interaction Z-score,[3]; [13],-0.554 ± 0.48
same,promoter activity interaction Z-score,[3]; [14],-0.0316 ± 0.18
same,promoter activity interaction Z-score,[3]; [15],-0.329 ± 0.44
same,promoter activity interaction Z-score,[3]; [16],0.821 ± 0.84
same,promoter activity interaction Z-score,[3]; [17],-0.486 ± 0.4
same,promoter activity interaction Z-score,[3]; [18],-0.581 ± 0.16
same,promoter activity interaction Z-score,[3]; [19],-0.397 ± 0.85
same,promoter activity interaction Z-score,[3]; [20],-0.336 ± 0.37
same,promoter activity interaction Z-score,[3]; [21],-0.534 ± 0.93
same,promoter activity interaction Z-score,[3]; [22],-0.638 ± 0.074
same,promoter activity interaction Z-score,[4]; [7],0.7215 ± 0.0031
same,promoter activity interaction Z-score,[4]; [8],0.25 ± 0.44
same,promoter activity interaction Z-score,[4]; [9],-0.0547 ± 0.13
same,promoter activity interaction Z-score,[4]; [10],0.453 ± 0.085
same,promoter activity interaction Z-score,[4]; [11],-0.0162 ± 0.89
same,promoter activity interaction Z-score,[4]; [12],-0.0102 ± 0.92
same,promoter activity interaction Z-score,[4]; [13],-0.0213 ± 0.28
same,promoter activity interaction Z-score,[4]; [14],0.926 ± 0.78
same,promoter activity interaction Z-score,[4]; [15],0.13 ± 0.81
same,promoter activity interaction Z-score,[4]; [16],1.9 ± 0.56
same,promoter activity interaction Z-score,[4]; [17],-0.509 ± 0.5
same,promoter activity interaction Z-score,[4]; [18],0.373 ± 0.42
same,promoter activity interaction Z-score,[4]; [19],0.104 ± 0.37
same,promoter activity interaction Z-score,[4]; [20],0.282 ± 0.21
same,promoter activity interaction Z-score,[4]; [21],-0.478 ± 0.3
same,promoter activity interaction Z-score,[4]; [22],0.863 ± 0.52
same,promoter activity interaction Z-score,[5]; [7],0.266 ± 0.12
same,promoter activity interaction Z-score,[5]; [8],0.0464 ± 0.17
same,promoter activity interaction Z-score,[5]; [9],-0.0494 ± 0.027
same,promoter activity interaction Z-score,[5]; [10],0.159 ± 0.028
same,promoter activity interaction Z-score,[5]; [11],-0.15 ± 0.012
same,promoter activity interaction Z-score,[5]; [12],0.102 ± 0.021
same,promoter activity interaction Z-score,[5]; [13],-0.334 ± 0.0093
same,promoter activity interaction Z-score,[5]; [14],0.0514 ± 0.057
same,promoter activity interaction Z-score,[5]; [15],-0.196 ± 0.013
same,promoter activity interaction Z-score,[5]; [16],0.057 ± 0.029
same,promoter activity interaction Z-score,[5]; [17],-0.104 ± 0.2
same,promoter activity interaction Z-score,[5]; [18],0.254 ± 0.52
same,promoter activity interaction Z-score,[5]; [19],-0.422 ± 0.035
same,promoter activity interaction Z-score,[5]; [20],-0.276 ± 0.077
same,promoter activity interaction Z-score,[5]; [21],-0.275 ± 0.2
same,promoter activity interaction Z-score,[5]; [22],-0.137 ± 0.099
same,promoter activity interaction Z-score,[6]; [7],0.895 ± 0.21
same,promoter activity interaction Z-score,[6]; [8],-0.343 ± 0.88
same,promoter activity interaction Z-score,[6]; [9],-0.103 ± 1
same,promoter activity interaction Z-score,[6]; [10],-0.491 ± 0.4
same,promoter activity interaction Z-score,[6]; [11],-0.0124 ± 0.71
same,promoter activity interaction Z-score,[6]; [12],-0.745 ± 0.26
same,promoter activity interaction Z-score,[6]; [13],-0.126 ± 1.3
same,promoter activity interaction Z-score,[6]; [14],0.321 ± 0.44
same,promoter activity interaction Z-score,[6]; [15],-0.293 ± 0.52
same,promoter activity interaction Z-score,[6]; [16],0.492 ± 0.095
same,promoter activity interaction Z-score,[6]; [17],0.143 ± 0.3
same,promoter activity interaction Z-score,[6]; [18],0.521 ± 0.57
same,promoter activity interaction Z-score,[6]; [19],0.506 ± 0.79
same,promoter activity interaction Z-score,[6]; [20],-0.446 ± 0.55
same,promoter activity interaction Z-score,[6]; [21],-0.721 ± 0.35
same,promoter activity interaction Z-score,[6]; [22],0.191 ± 0.75
